{
  "source": "the supplement of paper PMC4466236",
  "note": "Whole data set: some 33,000 sequences, median “E-score (dimensionless, -0.5 to 0.5)” near -0.058, cut for the highest 2% near 0.35. The sample as a whole holds a higher share of the highest values than the screen did.",
  "data": [
    {"system": "MvaT", "experiment": "PBM 8-mer E-score (mean of HK and ME arrays) (E-score (dimensionless, -0.5 to 0.5)); higher = stronger relative binding preference", "procedure,_shortened": "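Full-length P. aeruginosa MvaT carrying an N-terminal glutathione S-transferase tag was tested by protein binding microarray following a previously described protocol. Two universal double-stranded 60-mer arrays, ME and HK, were used, each with a constant 25-mer primer region and a variable 35-mer region covering all 8-mers. The rank-based E-score is the mean of the two arrays, parsed with a custom script. Its range runs from -0.5 to 0.5 for each 8-mer.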", "values": [
      {"sequence": "CTCTATCC", "PBM 8-mer E-score": -0.0794},
      {"sequence": "CAAACTAA", "PBM 8-mer E-score": 0.376},
      {"sequence": "AAATTTCT", "PBM 8-mer E-score": 0.148},
      {"sequence": "CATTATTA", "PBM 8-mer E-score": 0.432},
      {"sequence": "CACATTAG", "PBM 8-mer E-score": 0.162},
      {"sequence": "ATTTAATG", "PBM 8-mer E-score": 0.376},
      {"sequence": "CCGCAGAC", "PBM 8-mer E-score": -0.181},
      {"sequence": "AAATTAGA", "PBM 8-mer E-score": 0.191},
      {"sequence": "TATCAATA", "PBM 8-mer E-score": 0.365},
      {"sequence": "AACAATAG", "PBM 8-mer E-score": 0.294},
      {"sequence": "ACTAAAAC", "PBM 8-mer E-score": 0.289},
      {"sequence": "ATAATAGG", "PBM 8-mer E-score": 0.291},
      {"sequence": "AAAACCTT", "PBM 8-mer E-score": 0.103},
      {"sequence": "ACATTAAT", "PBM 8-mer E-score": 0.382},
      {"sequence": "GCCGAGAA", "PBM 8-mer E-score": -0.0283},
      {"sequence": "AATTACTA", "PBM 8-mer E-score": 0.323},
      {"sequence": "ACTATTAG", "PBM 8-mer E-score": 0.26},
      {"sequence": "ACTTGGTA", "PBM 8-mer E-score": -0.109},
      {"sequence": "CTTCAACA", "PBM 8-mer E-score": 0.0315},
      {"sequence": "GAATGTAA", "PBM 8-mer E-score": 0.232},
      {"sequence": "TCATATGA", "PBM 8-mer E-score": 0.204},
      {"sequence": "ACACCTCC", "PBM 8-mer E-score": -0.0337},
      {"sequence": "GATTATCA", "PBM 8-mer E-score": 0.193},
      {"sequence": "CGGGTTCC", "PBM 8-mer E-score": -0.15},
      {"sequence": "AAATACTT", "PBM 8-mer E-score": 0.246},
      {"sequence": "CAATTAGA", "PBM 8-mer E-score": 0.202},
      {"sequence": "ACTGATAA", "PBM 8-mer E-score": 0.209},
      {"sequence": "CAATATGC", "PBM 8-mer E-score": 0.0377},
      {"sequence": "AAGAGTGA", "PBM 8-mer E-score": 0.00575},
      {"sequence": "TGGCAACA", "PBM 8-mer E-score": -0.122},
      {"sequence": "GTAATATA", "PBM 8-mer E-score": 0.436},
      {"sequence": "AGTAAATC", "PBM 8-mer E-score": 0.0898},
      {"sequence": "CGAGGTAC", "PBM 8-mer E-score": -0.301},
      {"sequence": "ATATACAT", "PBM 8-mer E-score": 0.365},
      {"sequence": "TAATAATA", "PBM 8-mer E-score": 0.477},
      {"sequence": "CTGTAATA", "PBM 8-mer E-score": 0.36},
      {"sequence": "AACTGTGG", "PBM 8-mer E-score": -0.0417},
      {"sequence": "ACTAATAC", "PBM 8-mer E-score": 0.247},
      {"sequence": "GTCTGAGA", "PBM 8-mer E-score": -0.139},
      {"sequence": "GTAATAGA", "PBM 8-mer E-score": 0.164},
      {"sequence": "CACTTGCA", "PBM 8-mer E-score": -0.05},
      {"sequence": "AATACTAT", "PBM 8-mer E-score": 0.297},
      {"sequence": "AAAGTTAA", "PBM 8-mer E-score": 0.353},
      {"sequence": "AACCTTAC", "PBM 8-mer E-score": -0.0526},
      {"sequence": "ATAATGGG", "PBM 8-mer E-score": 0.229},
      {"sequence": "GCTCGCAA", "PBM 8-mer E-score": -0.107},
      {"sequence": "GTGATATA", "PBM 8-mer E-score": 0.247},
      {"sequence": "AACATAGT", "PBM 8-mer E-score": 0.25},
      {"sequence": "ATAACTAG", "PBM 8-mer E-score": 0.27},
      {"sequence": "CAAAGTAA", "PBM 8-mer E-score": 0.216},
      {"sequence": "CGTTAATA", "PBM 8-mer E-score": 0.31},
      {"sequence": "ATCATTAA", "PBM 8-mer E-score": 0.259},
      {"sequence": "GATTTAAC", "PBM 8-mer E-score": 0.245},
      {"sequence": "CATATAAC", "PBM 8-mer E-score": 0.415},
      {"sequence": "CCAACCGA", "PBM 8-mer E-score": -0.0134},
      {"sequence": "ACAACTTA", "PBM 8-mer E-score": 0.357},
      {"sequence": "ATAAGTTC", "PBM 8-mer E-score": 0.368},
      {"sequence": "CAGTTATC", "PBM 8-mer E-score": 0.131},
      {"sequence": "ATTTAACA", "PBM 8-mer E-score": 0.376},
      {"sequence": "ACAAATTG", "PBM 8-mer E-score": 0.137},
      {"sequence": "GACCACCC", "PBM 8-mer E-score": -0.296},
      {"sequence": "AAGTATTA", "PBM 8-mer E-score": 0.388},
      {"sequence": "TGTTTAAA", "PBM 8-mer E-score": 0.387},
      {"sequence": "CCTTTTGA", "PBM 8-mer E-score": -0.074},
      {"sequence": "CGTTATAG", "PBM 8-mer E-score": 0.2},
      {"sequence": "CTGAATGC", "PBM 8-mer E-score": -0.0524},
      {"sequence": "AACTGGTC", "PBM 8-mer E-score": -0.0685},
      {"sequence": "GCGAATAC", "PBM 8-mer E-score": 0.0443},
      {"sequence": "GCATTTTA", "PBM 8-mer E-score": 0.177},
      {"sequence": "ACACTAAT", "PBM 8-mer E-score": 0.345},
      {"sequence": "AACTTATG", "PBM 8-mer E-score": 0.372},
      {"sequence": "AATGTTAG", "PBM 8-mer E-score": 0.209},
      {"sequence": "CATAATGA", "PBM 8-mer E-score": 0.233},
      {"sequence": "AAATTTGA", "PBM 8-mer E-score": 0.189},
      {"sequence": "AGTTAATA", "PBM 8-mer E-score": 0.406},
      {"sequence": "CCAATTAG", "PBM 8-mer E-score": 0.073},
      {"sequence": "ACACCGGC", "PBM 8-mer E-score": -0.133},
      {"sequence": "TAATATTA", "PBM 8-mer E-score": 0.474},
      {"sequence": "CACGGGGA", "PBM 8-mer E-score": -0.0937},
      {"sequence": "ACTAATAT", "PBM 8-mer E-score": 0.407},
      {"sequence": "GCCTTGGA", "PBM 8-mer E-score": -0.206},
      {"sequence": "ACTGTTAT", "PBM 8-mer E-score": 0.306},
      {"sequence": "ATATAGTG", "PBM 8-mer E-score": 0.329},
      {"sequence": "AAGTACTT", "PBM 8-mer E-score": 0.41},
      {"sequence": "AGGAATTA", "PBM 8-mer E-score": 0.226},
      {"sequence": "GGCCCACC", "PBM 8-mer E-score": -0.28},
      {"sequence": "CGTTAATC", "PBM 8-mer E-score": 0.127},
      {"sequence": "CGTCACCA", "PBM 8-mer E-score": -0.18},
      {"sequence": "CATAATAG", "PBM 8-mer E-score": 0.318},
      {"sequence": "TAGGAGGA", "PBM 8-mer E-score": -0.23},
      {"sequence": "AGCGCGCG", "PBM 8-mer E-score": -0.184},
      {"sequence": "AAGAATAT", "PBM 8-mer E-score": 0.316},
      {"sequence": "CAGTAATA", "PBM 8-mer E-score": 0.273},
      {"sequence": "GGGACAGA", "PBM 8-mer E-score": -0.12},
      {"sequence": "CCTATTAG", "PBM 8-mer E-score": 0.0715},
      {"sequence": "GTATCTTA", "PBM 8-mer E-score": 0.194},
      {"sequence": "CGTTATCA", "PBM 8-mer E-score": 0.111},
      {"sequence": "GGATATAC", "PBM 8-mer E-score": 0.208},
      {"sequence": "GTCATATA", "PBM 8-mer E-score": 0.282},
      {"sequence": "CATATAAA", "PBM 8-mer E-score": 0.365},
      {"sequence": "AGTGGTAG", "PBM 8-mer E-score": 0.00056},
      {"sequence": "AAAATTAG", "PBM 8-mer E-score": 0.162},
      {"sequence": "CCCTGTTA", "PBM 8-mer E-score": -0.0586},
      {"sequence": "CTATCCAA", "PBM 8-mer E-score": -0.0391},
      {"sequence": "AATAATGA", "PBM 8-mer E-score": 0.361}
    ]}
  ]
}
